The text below walks through data of ChEMBL document CHEMBL3988442, “University of Dundee, Small-Polar-MMV Screening Library” (2021).

For some assays here: Results with a measured potency or affinity are listed apart.

Parameters in all cases: scale not given: direction of the effect not stated beside the values
In assay [1] the target is Protein translocase subunit SecA (Escherichia coli (strain K12)) (UniProt P10408). The assay can be described thus: Assay to Identify E. coli SecA ATPase Inhibitors. Format: functional. As to conditions: 30 µM.
Assay [2] addresses T1, Ubiquitin-activating enzyme e1, putative (Leishmania donovani (strain BPK282A1)) (UniProt E9BSI1).
T1 sequence (whole entry): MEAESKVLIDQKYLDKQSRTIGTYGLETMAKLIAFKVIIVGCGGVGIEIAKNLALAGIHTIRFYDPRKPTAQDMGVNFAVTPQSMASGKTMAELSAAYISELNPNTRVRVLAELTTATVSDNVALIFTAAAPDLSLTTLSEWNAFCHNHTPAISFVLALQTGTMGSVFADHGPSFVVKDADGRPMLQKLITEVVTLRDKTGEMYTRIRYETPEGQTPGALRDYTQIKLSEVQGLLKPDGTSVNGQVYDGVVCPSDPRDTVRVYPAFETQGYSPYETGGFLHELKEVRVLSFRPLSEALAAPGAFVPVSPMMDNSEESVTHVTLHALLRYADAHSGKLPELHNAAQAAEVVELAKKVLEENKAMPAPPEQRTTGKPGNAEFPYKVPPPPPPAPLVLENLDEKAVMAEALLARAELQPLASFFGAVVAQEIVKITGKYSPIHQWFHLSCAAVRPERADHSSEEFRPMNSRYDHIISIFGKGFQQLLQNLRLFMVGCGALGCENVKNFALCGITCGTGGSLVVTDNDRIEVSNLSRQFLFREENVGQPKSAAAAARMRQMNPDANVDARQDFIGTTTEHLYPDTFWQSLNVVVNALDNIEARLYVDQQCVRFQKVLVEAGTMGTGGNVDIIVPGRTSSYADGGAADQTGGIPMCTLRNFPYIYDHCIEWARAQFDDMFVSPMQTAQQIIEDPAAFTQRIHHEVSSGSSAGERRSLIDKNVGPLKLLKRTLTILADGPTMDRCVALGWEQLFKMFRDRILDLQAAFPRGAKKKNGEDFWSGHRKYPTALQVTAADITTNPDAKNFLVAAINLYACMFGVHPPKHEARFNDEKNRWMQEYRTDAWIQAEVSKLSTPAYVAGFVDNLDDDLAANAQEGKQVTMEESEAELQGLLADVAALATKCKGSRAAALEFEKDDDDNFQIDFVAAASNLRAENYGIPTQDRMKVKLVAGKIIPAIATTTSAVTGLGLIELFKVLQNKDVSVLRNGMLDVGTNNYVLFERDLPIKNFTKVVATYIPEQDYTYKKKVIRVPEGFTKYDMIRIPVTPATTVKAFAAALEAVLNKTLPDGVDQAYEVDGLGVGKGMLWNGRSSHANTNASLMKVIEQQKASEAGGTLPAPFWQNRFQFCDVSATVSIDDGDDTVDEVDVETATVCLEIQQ
Kind of assay: Leishmania donovani Ubiquitin Activating Enzyme (LdE1). The format is functional. As to conditions: 30 µM.

For assay [3], the target named is AMP-activated protein kinase, AMPK (Homo sapiens) (UniProt P54646+O43741+P54619+Q9UGJ0+Q9Y478+Q13131+Q9UGI9). Kind of assay: AMP-dependent Kinase enzyme assay. An in vitro enzyme assay that detects ADP turnover that is directly proportional to AMPK activity. This uses naive AMPK that is activated during the assay with MK-8722. As to conditions: 30 µM. Format: functional.

Assay [4] addresses Sialic acid-binding Ig-like lectin 9 (Homo sapiens) (UniProt Q9Y336). Kind of assay: Hs-Siglec9 ALPHAscreen SOP 20170721. Conditions: 10 µM. (Bead proximity is the source of the signal in Alpha formats.)
The subject of a further assay is Trypanosoma cruzi. Kind of assay: Trypanosoma cruzi phosphomannomutase and mannose-1-phosphate guanylyltransferase assay. The format is functional. Conditions: 10 µM.
The target of assay [5] is T2, Arginase-2, mitochondrial (Homo sapiens) (UniProt P78540).
T2 sequence (whole entry): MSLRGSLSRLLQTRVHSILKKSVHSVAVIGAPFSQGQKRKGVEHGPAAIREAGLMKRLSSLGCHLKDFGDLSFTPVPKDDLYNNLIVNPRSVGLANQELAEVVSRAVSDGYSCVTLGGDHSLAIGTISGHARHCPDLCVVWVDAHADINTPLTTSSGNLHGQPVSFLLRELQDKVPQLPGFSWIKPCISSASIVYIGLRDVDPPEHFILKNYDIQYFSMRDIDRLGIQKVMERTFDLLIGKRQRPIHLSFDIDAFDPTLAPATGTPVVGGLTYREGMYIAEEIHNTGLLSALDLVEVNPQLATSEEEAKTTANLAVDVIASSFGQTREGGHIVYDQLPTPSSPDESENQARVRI
Kind of assay: in vitro enzyme assay to detect the production of urea directly proportional to the activity of Arginase II. Note: in the data most compounds retested in dose-response had high values. Format: functional. As to conditions: 33.3 µM.

Assay [6] deals with T3, Proteasome subunit beta (Trypanosoma cruzi) (UniProt O96673).
T3 sequence (whole entry): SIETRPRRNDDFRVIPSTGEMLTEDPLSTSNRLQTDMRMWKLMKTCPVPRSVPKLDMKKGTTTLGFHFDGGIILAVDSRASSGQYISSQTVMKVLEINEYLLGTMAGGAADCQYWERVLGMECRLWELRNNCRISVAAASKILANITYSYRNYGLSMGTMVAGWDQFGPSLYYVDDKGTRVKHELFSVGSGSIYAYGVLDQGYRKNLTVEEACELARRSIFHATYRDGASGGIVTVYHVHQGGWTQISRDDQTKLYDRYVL
The assay can be described thus: Trypanosoma cruzi proteasome chymotrypsin-like activity (TcProtChymo) assay. Note: in the data most compounds retested in dose-response had high values. The format is functional. As to conditions: 9.37 µM.

For another assay, the species on record is Homo sapiens. Kind of assay: To identify inhibition of the IFN signalling (Jak-Stat) pathway via expression of an eGFP reporter gene under the control of an IFN-stimulated response element (ISRE) containing MxA promoter. The format is functional. Conditions: 30 µM. Background: Reporter assays use an easily measured gene product as a stand-in for the process of interest.

Assay [7] concerns the target T4, Tyrosyl-tRNA synthetase, putative (Trypanosoma cruzi (strain CL Brener)) (UniProt Q4DSP6).
T4 sequence (whole entry): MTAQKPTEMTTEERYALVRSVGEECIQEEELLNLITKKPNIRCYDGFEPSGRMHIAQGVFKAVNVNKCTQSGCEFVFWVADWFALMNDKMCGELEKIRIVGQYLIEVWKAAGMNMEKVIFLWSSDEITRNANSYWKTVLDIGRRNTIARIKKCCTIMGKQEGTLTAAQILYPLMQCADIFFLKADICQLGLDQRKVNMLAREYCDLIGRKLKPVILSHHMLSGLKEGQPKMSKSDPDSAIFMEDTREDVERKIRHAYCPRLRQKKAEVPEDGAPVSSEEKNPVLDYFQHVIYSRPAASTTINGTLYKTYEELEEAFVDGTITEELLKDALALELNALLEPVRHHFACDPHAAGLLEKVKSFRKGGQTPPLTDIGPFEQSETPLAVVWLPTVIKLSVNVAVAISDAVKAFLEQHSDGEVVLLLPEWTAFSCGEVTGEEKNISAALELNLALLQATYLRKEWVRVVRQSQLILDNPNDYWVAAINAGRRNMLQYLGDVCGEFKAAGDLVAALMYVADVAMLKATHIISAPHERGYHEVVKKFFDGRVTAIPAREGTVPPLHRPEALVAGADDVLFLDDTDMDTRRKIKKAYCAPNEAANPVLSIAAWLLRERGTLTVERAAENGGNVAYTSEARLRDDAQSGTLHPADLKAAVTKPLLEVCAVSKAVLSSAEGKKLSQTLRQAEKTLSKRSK
The assay can be described thus: Trypanosoma cruzi tyrosyl tRNA synthetase (TcYRS) _High Tyrosine SOP. Note: in the data most compounds retested in dose-response had high values. The format is functional. Conditions: 30 µM.

In assay [8] the target is T4, Tyrosyl-tRNA synthetase, putative (Trypanosoma cruzi (strain CL Brener)). The assay can be described thus: Trypanosoma cruzi tyrosyl tRNA synthetase (TcYRS) SOP. Format: functional. Conditions: 30 µM.
Assay [9] deals with Chromo domain-containing protein 1 (Saccharomyces cerevisiae (strain ATCC 204508 / S288c) (Baker's yeast)) (UniProt P32657). The assay can be described thus: ScCHD-1 Enzyme Inhibition Assay. Note: in the data most compounds retested in dose-response had high values. Conditions: 30 µM. The format is functional.
Chain of Chromo domain-containing protein 1 (Saccharomyces cerevisiae (strain ATCC 204508 / S288c) (Baker's yeast)) (P32657 whole entry, the tested form may be a part): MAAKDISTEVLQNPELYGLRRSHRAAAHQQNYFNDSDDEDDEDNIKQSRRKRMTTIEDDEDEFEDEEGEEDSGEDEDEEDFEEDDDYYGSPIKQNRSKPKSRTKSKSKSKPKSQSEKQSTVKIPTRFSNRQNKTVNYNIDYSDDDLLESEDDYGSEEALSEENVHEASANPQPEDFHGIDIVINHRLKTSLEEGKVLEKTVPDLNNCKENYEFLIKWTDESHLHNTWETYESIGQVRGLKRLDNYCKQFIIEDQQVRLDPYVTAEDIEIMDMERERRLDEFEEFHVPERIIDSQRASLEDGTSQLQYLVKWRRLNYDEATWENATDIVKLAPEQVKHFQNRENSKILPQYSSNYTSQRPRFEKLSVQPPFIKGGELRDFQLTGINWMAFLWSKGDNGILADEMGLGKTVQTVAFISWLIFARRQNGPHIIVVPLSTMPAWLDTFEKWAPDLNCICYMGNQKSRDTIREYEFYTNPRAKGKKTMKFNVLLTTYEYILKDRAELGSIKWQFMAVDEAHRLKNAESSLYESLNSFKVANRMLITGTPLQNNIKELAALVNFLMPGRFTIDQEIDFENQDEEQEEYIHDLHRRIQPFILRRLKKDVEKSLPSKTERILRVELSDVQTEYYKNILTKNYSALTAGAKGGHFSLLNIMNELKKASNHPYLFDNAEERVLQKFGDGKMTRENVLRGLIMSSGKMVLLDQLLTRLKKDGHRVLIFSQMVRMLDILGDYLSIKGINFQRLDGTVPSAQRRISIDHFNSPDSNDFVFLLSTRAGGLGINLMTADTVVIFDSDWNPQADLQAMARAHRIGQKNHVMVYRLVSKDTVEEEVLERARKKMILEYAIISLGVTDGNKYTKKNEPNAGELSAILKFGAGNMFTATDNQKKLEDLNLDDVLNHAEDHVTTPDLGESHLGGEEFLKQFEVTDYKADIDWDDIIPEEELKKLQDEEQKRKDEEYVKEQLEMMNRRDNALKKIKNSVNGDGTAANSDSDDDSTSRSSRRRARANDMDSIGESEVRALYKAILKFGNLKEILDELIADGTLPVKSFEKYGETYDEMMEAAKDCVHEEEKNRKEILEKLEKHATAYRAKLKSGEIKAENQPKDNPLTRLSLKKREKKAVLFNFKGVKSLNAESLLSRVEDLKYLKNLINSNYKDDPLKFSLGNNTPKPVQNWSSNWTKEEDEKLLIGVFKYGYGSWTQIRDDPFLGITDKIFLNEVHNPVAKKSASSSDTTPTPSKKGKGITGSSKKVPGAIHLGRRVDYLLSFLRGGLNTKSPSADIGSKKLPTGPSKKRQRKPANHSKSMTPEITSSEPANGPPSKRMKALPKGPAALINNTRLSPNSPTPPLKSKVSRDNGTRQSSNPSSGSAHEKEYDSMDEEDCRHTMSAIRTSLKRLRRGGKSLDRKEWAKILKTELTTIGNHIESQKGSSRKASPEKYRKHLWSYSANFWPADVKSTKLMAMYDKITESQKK

Chain of Sialic acid-binding Ig-like lectin 9 (Homo sapiens) (Q9Y336 whole entry): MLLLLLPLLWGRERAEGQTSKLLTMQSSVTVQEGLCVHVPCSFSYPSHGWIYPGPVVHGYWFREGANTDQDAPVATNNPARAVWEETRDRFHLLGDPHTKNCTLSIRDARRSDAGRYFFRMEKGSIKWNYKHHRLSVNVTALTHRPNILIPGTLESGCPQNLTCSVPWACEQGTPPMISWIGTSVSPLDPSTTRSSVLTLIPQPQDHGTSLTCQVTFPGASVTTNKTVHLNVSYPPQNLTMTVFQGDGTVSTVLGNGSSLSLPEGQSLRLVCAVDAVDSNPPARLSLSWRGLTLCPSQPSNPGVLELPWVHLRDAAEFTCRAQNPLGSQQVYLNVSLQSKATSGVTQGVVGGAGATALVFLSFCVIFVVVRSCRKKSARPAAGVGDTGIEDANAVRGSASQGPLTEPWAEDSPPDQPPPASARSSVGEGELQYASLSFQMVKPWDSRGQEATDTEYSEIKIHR
Chain of Protein translocase subunit SecA (Escherichia coli (strain K12)) (P10408 whole entry): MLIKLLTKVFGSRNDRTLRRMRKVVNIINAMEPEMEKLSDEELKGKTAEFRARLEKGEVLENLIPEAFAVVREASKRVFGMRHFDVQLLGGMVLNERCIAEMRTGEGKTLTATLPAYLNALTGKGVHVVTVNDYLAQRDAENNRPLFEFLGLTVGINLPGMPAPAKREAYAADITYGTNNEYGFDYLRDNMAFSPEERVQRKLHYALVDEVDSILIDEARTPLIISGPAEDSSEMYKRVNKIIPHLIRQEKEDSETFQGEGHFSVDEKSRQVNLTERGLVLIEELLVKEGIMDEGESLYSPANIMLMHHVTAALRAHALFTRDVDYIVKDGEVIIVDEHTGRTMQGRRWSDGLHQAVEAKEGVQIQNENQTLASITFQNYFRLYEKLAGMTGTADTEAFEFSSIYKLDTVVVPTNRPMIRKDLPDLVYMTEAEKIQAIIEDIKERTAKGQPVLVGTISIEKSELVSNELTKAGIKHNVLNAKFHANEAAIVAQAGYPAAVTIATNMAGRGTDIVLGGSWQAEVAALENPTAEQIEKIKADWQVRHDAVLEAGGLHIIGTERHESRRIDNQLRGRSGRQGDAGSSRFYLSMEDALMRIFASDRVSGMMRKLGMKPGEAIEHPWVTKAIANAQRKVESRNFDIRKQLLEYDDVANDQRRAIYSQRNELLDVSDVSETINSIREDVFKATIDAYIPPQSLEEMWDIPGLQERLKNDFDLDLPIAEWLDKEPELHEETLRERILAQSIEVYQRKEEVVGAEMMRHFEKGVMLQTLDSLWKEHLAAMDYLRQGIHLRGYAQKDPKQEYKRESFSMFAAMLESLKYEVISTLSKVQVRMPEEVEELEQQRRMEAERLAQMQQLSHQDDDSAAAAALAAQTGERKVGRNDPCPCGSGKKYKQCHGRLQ

Turning to `CCN1CCN(C(=O)c2nc(C)n(-c3ccccc3Cl)n2)CC1`, the Percent Effect in [1] is -9.34%; in assay [2], 7.89%; in assay [3], -2.25%; in assay [4], 14.9%; in the assay with Trypanosoma cruzi it was 5.7%; in assay [5], 2.16%. The Percent Effect was 3.81% in [6]; -16.5% in the assay filed under Homo sapiens; 4.43% in assay [7]; 23.5% in [8]; -7.33% in [9].

As to `N#Cc1ccc(F)c(CN2CCCC2Cn2cccn2)c1` (stereo not given), the Percent Effect is -4.03% in assay [1]; -8.11% in assay [2]; -4.51% in assay [3]; 13.8% in assay [4]; 1.39% in the assay with Trypanosoma cruzi; -0.554% in [5]. For the same compound, the Percent Effect is -0.359% in assay [6]; 4.22% in the assay listed under Homo sapiens; 4.95% in assay [7]; 1.22% in assay [8]; 4.66% in assay [9].

Consider `CN(C)c1nc2c(c(N3CCC(O)CC3)n1)CN(CC1CCNC1)CC2` (stereo not given), for which the Percent Effect in [1] was -1.69%; in assay [2], 10.8%; in assay [3], -1.59%; in assay [4], 10.5%; in the assay on Trypanosoma cruzi it was 0.193%; in assay [5], 0.476%. In addition, the Percent Effect is 10.9% in [6]; 2.62% in the assay filed under Homo sapiens; 12.2% in [7]; 19.5% in assay [8]; -4.09% in assay [9].

As to `COCCNC(=O)C(C)n1cc(Br)cn1` (stereo not given), the Percent Effect was -3.71% in assay [1]; 5.2% in assay [2]; 1.52% in assay [3]; 7.73% in [4]; 0.492% in the assay on Trypanosoma cruzi; -2.76% in assay [5]. The Percent Effect is 13.1% in assay [6]; 5.02% in the assay listed under Homo sapiens; 9.68% in assay [7]; 16.1% in [8]; 135% in assay [9].

Regarding `CCc1nc(CCNC(=O)Nc2cc(C(N)=O)sc2C)cs1`, the Percent Effect is -6.09% in assay [1]; 0% in assay [2]; -8.97% in [3]; -2.52% in assay [4]; -4.19% in the assay with Trypanosoma cruzi; -1.56% in assay [5]. Besides, the Percent Effect in assay [6] was 3.14%; in the assay filed under Homo sapiens it was 19.9%; in assay [7], -0.546%; in assay [8], -3.7%; in assay [9] it was 4.38%.

Take `CCCc1n[nH]c(C2CN(CCCS(C)(=O)=O)CCO2)n1` (stereo not given): the Percent Effect in assay [1] is -5.31%; in assay [2], 11.4%; in [3], 0.105%; in [4] it was -1.3%; in the assay on Trypanosoma cruzi, 1.13%; in assay [5], 2.37%. Further, the Percent Effect was 14.1% in [6]; 1.09% in the assay filed under Homo sapiens; 5.21% in assay [7]; 10.1% in assay [8]; -22.8% in assay [9].

For the compound `O=C1COC2(COCCN(Cc3cccnc3)C2)CN1c1ccoc1` (stereo not given), the Percent Effect in [1] is -0.625%; in [2], 5.2%; in [3], 2.84%; in assay [4], 0.684%; in the assay with Trypanosoma cruzi, -10.6%; in assay [5], 7.1%. Besides, the Percent Effect in assay [6] is 4.87%; in the assay listed under Homo sapiens, 8.52%; in assay [7], 0%; in [8] it was 1.28%; in assay [9], -1.12%.

Consider `CCC(=O)NCC(=O)NCc1cc(Br)ccc1OC(F)F`, for which the Percent Effect was -3.84% in assay [1]; 18.7% in [2]; -6.58% in [3]; 53.5% in assay [4]; 3.41% in the assay on Trypanosoma cruzi; 18.8% in [5]. The Percent Effect in assay [6] was 7.15%; in the assay filed under Homo sapiens, -3.97%; in [7] it was 7.1%; in assay [8] it was 18.5%; in assay [9], -8.96%.

For `N#CC1(C(=O)N2CCN(Cc3ccon3)CC2)CCC1`, the Percent Effect in assay [1] is -1.32%; in assay [2], 5.06%; in assay [3], 1.56%; in assay [4], 6.56%; in the assay with Trypanosoma cruzi it was -7.84%; in assay [5], 9.89%. Further, the Percent Effect is 1.56% in [6]; 23.8% in the assay listed under Homo sapiens; 0.493% in assay [7]; 1.27% in assay [8]; -3.39% in assay [9].

Take `CC[C@@]1(O)CCN(C(=O)c2ccsc2)C[C@H]1O`: the Percent Effect in assay [1] is -3.94%; in assay [2] it was 4.17%; in assay [3], -1.21%; in assay [4], -6.46%; with Trypanosoma cruzi it was -2.82%; in assay [5] it was 3.09%. For the same compound, the Percent Effect in [6] is 12.3%; in the assay filed under Homo sapiens it was -3.4%; in assay [7], 4.21%; in assay [8], 5.13%; in [9], 0.37%.
